Here are results for 10 compounds from PubChem BioAssay.

Activity calls are given as the source filed them. Unless noted, no rule for the calls is given here.

The nature of experiment [1]: resazurin metabolic signal in HepG2 cells – cell-based, resazurin fluorescence, 24 h, PK04 Diversity Set, profiling panel (AID 1172). Also: test concentration not given here. As to conditions: HepG2 viability, higher = more signal. For orientation: Alamar Blue is a resazurin reagent that responds to reducing activity.
A short description of experiment [2]: budding yeast growth changes without added modifier – OD600, strain BY4716, 24 h, basal condition, primary screen (AID 1173). To be noted: S. cerevisiae BY4716 growth, OD600, 24 h; higher = more signal, called active from +8 up or from −8 down.
Experiment [3] is described as follows: viability profiling in MM1S myeloma cells – cell-based, resazurin fluorescence, basal, 24 h, PK04 Diversity Set, profiling panel (AID 1174).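 Also: MM1S multiple myeloma cell line; test concentration not given here.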 To be noted: higher = more signal, called active from +8 up or from −8 down.
In experiment [4] the target is Dihydroorotate dehydrogenase (quinone), mitochondrial (Plasmodium falciparum (isolate 3D7)) (UniProt Q08210). Briefly: inhibition of P. falciparum DHODH – biochemical, C-terminal His tag, absorbance 600 nm, primary screen (AID 1175).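 Also: recombinant parasite enzyme with a five histidine tag at its C terminus; test concentration not given here.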 To be noted: PfDHODH enzyme, DCIP absorbance 600 nm; higher = more signal, called active from +8 up or from −8 down.
Chain of Dihydroorotate dehydrogenase (quinone), mitochondrial (Plasmodium falciparum (isolate 3D7)) (Q08210 whole entry, looked up): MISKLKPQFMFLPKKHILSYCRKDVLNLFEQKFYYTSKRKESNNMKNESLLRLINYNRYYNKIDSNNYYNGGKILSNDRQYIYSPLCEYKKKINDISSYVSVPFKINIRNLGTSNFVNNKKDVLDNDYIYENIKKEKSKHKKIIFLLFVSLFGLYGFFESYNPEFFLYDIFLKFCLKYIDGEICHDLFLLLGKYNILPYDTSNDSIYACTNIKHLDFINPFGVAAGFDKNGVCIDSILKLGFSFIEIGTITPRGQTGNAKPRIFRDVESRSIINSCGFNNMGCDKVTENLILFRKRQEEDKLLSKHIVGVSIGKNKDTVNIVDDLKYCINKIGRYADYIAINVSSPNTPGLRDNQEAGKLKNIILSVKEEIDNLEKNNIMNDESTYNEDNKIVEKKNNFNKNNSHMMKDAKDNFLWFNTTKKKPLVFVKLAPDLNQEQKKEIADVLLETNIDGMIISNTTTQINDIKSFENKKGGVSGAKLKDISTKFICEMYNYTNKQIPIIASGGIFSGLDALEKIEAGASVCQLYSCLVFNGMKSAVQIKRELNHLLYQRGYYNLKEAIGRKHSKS
A short description of experiment [5]: inhibition of PAO1 biofilm formation – strain PAO1, LB-PBS medium, absorbance 600 nm, primary screen (AID 1176). Also: test concentration not given here. To be noted: P. aeruginosa PAO1 growth/biofilm, A600, 12 h; higher = more signal.
The nature of experiment [6]: growth modulation of vineyard yeast isolate – strain RM11-1a, OD600, basal, 24 h, primary screen (AID 1177).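 Also: cultures grown under basal conditions with no added stressor; test concentration not given here.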 To be noted: S. cerevisiae RM11-1a growth, OD600, 24 h; higher = more signal, called active from +8 up or from −8 down.
A short description of experiment [7]: growth of efflux-deficient E. coli DRC39 – strain DRC39, OD650, 24 h, E. coli filamentation inducers, primary screen (AID 1178).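 Also: growth measured as culture turbidity by optical density at 650 nm; test concentration not given here.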 To be noted: E. coli DRC39 acrAB, higher = more signal, called active from +8 up or from −8 down.
The nature of experiment [8]: growth of efflux-deficient E. coli DRC39 – strain DRC39, OD650, 48 h, E. coli filamentation inducers, primary screen (AID 1179).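 Also: screen aims at cell division blockers that make cells filament.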 As to conditions: E. coli DRC39 delta-acrAB growth, higher = more signal, called active from +8 up or from −8 down.
The nature of experiment [9]: viability profiling in RPMI8226 myeloma cells – cell-based, resazurin fluorescence, basal, 24 h, PK04 Diversity Set, profiling panel (AID 1180).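 Also: RPMI8826 multiple myeloma cell line at 5000 cells per well; test concentration not given here.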 As to conditions: higher = more signal.
In experiment [10] the target is E3 ubiquitin-protein ligase XIAP (Homo sapiens) (UniProt P98170). The experiment can be described thus: small molecules binding XIAP protein – biophysical, small-molecule microarray, fluorescence 635 nm, primary screen (AID 1181).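 Also: score merges 667 nm emission and signal to noise over triplicate slides.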 To be noted: higher = more signal.
Chain of E3 ubiquitin-protein ligase XIAP (Homo sapiens) (P98170 whole entry, looked up): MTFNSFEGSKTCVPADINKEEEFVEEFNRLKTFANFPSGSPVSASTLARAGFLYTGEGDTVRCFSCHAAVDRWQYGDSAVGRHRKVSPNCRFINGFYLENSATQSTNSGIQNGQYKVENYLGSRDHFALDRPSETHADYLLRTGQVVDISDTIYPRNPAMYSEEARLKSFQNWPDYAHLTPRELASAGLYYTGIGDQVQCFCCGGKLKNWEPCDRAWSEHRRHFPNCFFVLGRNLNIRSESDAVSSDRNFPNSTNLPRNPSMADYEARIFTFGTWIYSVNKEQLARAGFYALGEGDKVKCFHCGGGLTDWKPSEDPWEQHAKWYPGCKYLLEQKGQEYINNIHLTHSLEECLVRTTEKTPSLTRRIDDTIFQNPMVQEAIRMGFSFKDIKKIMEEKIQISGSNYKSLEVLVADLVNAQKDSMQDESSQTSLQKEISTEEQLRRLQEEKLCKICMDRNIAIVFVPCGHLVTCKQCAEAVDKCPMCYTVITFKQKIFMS

In the case of `O=C1O[C@H](c2ccccc2)[C@H](c2ccccc2)N2[C@H]1[C@@H](C(=O)NC[C@H](O)c1ccccc1)[C@]1(C(=O)Nc3ccc(C#CCCO)cc31)[C@H]2c1ccccc1OCCO`, the z-score in experiment [1] was 1.19; in experiment [2] it was 0.904 (inactive); in [3] it was -1.12 (inactive); in experiment [5] it was 0.517 (inactive); in experiment [6] it was 1.48 (inactive); in experiment [7], 0.439 (inactive). Besides, the z-score in [8] was -0.467 (inactive); in experiment [9], -0.591. Moreover, the composite z-score in experiment [4] was -0.532 (inactive); in experiment [10], -0.209.

On to `CC(=O)c1ccc(C(O)C2C=CC3C(=O)NC(=O)C3N2Nc2ccc(Cl)cc2Cl)cc1` (stereo not given), for which the z-score in experiment [1] was -1.16; in experiment [2] it was -2.33 (inactive); in experiment [3], -1.35 (inactive); in [5], 0.835 (inactive); in experiment [6], 1.39 (inactive); in experiment [7], 0.385 (inactive). Also, the z-score in experiment [8] was -1.48 (inactive); in [9], -1.8. In addition, the values for the composite z-score in [4] and in [10] were 1.16 (inactive) and -0.0421, respectively.

On to `CN1C(=O)C2C=CC(C(O)c3ccc(-c4ccccc4)s3)N(Nc3ccccc3)C2C1=O` (stereo not given), for which the z-score is -0.208 in [1]; -1.02 (inactive) in experiment [2]; -1.03 (inactive) in experiment [3]; 1.6 (inactive) in [5]; 0.0727 (inactive) in experiment [6]; 0.243 (inactive) in experiment [7]. In addition, the z-score in experiment [8] is -0.0198 (inactive); in experiment [9], -0.985. For the same compound, the composite z-score in [4] was 0.71 (inactive); in experiment [10], 0.148.

Consider `CC(C)=CCN(C(=O)C#Cc1ccccc1)[C@H](CO)c1ccccc1`, for which the z-score in [1] is -3.85; in experiment [2], -0.192 (inactive); in experiment [3], -5.79 (inactive); in [5], -0.0218 (inactive); in experiment [6], 3.26 (inactive); in experiment [7], 0.163 (inactive). For the same compound, the z-score in experiment [8] was -2.57 (inactive); in experiment [9], -5.82. Further, the composite z-score in experiment [4] is 0.885 (inactive); in experiment [10] it was 0.165.

As for `COC(=O)[C@@]1(CCC(=O)OC(C)(C)C)N=C(c2ccc(OCCCO)cc2)O[C@H]1c1ccccc1CN=[N+]=[N-]`, the z-score in experiment [1] was 0.118; in [2], 0.696 (inactive); in [3] it was -1.79 (inactive); in [5] it was 0.563 (inactive); in [6], 1.56 (inactive); in experiment [7] it was 0.224 (inactive). Further, the values for the z-score in experiment [8] and in experiment [9] were -0.0915 (inactive) and -2.11, respectively. In addition, the composite z-score was 0.507 (inactive) in experiment [4] and 0.165 in experiment [10].

As to `CC(C)C[C@@H]1NC(=O)[C@@H]2C[C@H](C(=O)O)[C@H](c3ccc(O)cc3)N2C1=O`, the z-score was -1.68 in experiment [1]; -0.568 (inactive) in [2]; 1.18 (inactive) in [3]; 0.407 (inactive) in [5]; -1.11 (inactive) in [6]; 2.14 (inactive) in experiment [7]. Further, the results for the z-score in [8] and in experiment [9] were 1.94 (inactive) and 1.16, respectively. The results for the composite z-score in experiment [4] and in experiment [10] were 0.372 (inactive) and 0.254, respectively.

`O=C1c2ccccc2[C@@]2(Cc3ccccc3N(Cc3ccccc3)C2=O)[C@H](c2ccc(CO)cc2)N1Cc1ccccc1`: the z-score in experiment [1] was -0.739; in experiment [2], -0.773 (inactive); in experiment [3] it was -0.851 (inactive); in experiment [5], 0.0714 (inactive); in [6], -0.153 (inactive); in [7] it was -0.0466 (inactive). The z-score in experiment [8] is -0.0261 (inactive); in experiment [9], -0.982. For the same compound, the results for the composite z-score in experiment [4] and in experiment [10] were -2.87 (inactive) and -0.0525, respectively.

As for `COC(=O)C1=CC(CCCO)=CC(C2CC2)N(Cc2cccc(OC(F)(F)F)c2)C=C1C(=O)OC` (stereo not given), the z-score in experiment [1] is 0.588; in experiment [2] it was -1.76 (inactive); in [3], 0.348 (inactive); in experiment [5] it was 0.034 (inactive); in experiment [6], 0.0808 (inactive); in experiment [7], 1.01 (inactive). Besides, the results for the z-score in experiment [8] and in experiment [9] were 1.1 (inactive) and 0.693, respectively. For the same compound, the values for the composite z-score in [4] and in experiment [10] were -6.2 (inactive) and -0.22, respectively.

With `CC(C)[C@@H](C(=O)O)n1cc(-c2ccccc2)nn1`, the z-score in experiment [1] is -0.606; in [2] it was -0.291 (inactive); in [3], -0.372 (inactive); in [5] it was -0.145 (inactive); in [6], -0.618 (inactive); in experiment [7], 0.0178 (inactive). Further, the z-score is -0.279 (inactive) in experiment [8] and -0.874 in experiment [9]. In addition, the composite z-score is -0.207 (inactive) in experiment [4] and 0.0402 in [10].

In the case of `CC(C)C[C@H]1NC(=O)[C@@H](C)NC(=O)[C@@]23C(=O)N[C@@H](Cc4ccccc4)C2[C@H](C)[C@@]2(C)O[C@H]2C3/C=C/C/C=C\CNC1=O` (stereo not given in full), the z-score was -0.328 in experiment [1]; -0.808 (inactive) in experiment [2]; 0.0814 (inactive) in experiment [3]; 0.531 (inactive) in experiment [5]; -1.27 (inactive) in experiment [6]; -0.46 (inactive) in experiment [7]. The z-score was 0.184 (inactive) in [8] and 0.184 in experiment [9]. The composite z-score is -1 (inactive) in experiment [4] and -0.102 in experiment [10].
